Data on 14 molecules can be found in the supplement of paper PMC3414501.

For assay [1], the system named is S. cerevisiae SK1 pCDA2-eGFP (USY613), sporulating. The assay is described as follows: CDA2-GFP sporulation assay sensitivity score (z-score vs DMSO controls); higher = stronger inhibition of sporulation, active = hit call of the paper.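 Note: active if sensitivity score above 5.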
Assay [2] has as its system S. cerevisiae NKY1551 his4x/his4B, sporulating. The assay is described as follows: HIS4 meiotic recombination assay sensitivity score (z-score vs DMSO controls); higher = stronger inhibition of sporulation/recombination, active = hit call of the paper.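 Note: active if sensitivity score above 5.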
Assay [3] deals with S. cerevisiae AD1-9 (efflux-pump deficient), vegetative growth in YPD. In words: growth sensitivity score (doubling time z-score vs DMSO controls); higher = slower growth, strongly negative scores also mark growth inhibition (complete suppression), active = hit call of the paper. A digest of the protocol:
(§1)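 Saccharomyces cerevisiae strains BY4741 and AD1-9 were seeded in rich medium in microtiter plates at an OD600 of 0.065. Compounds were added at a 1:100 dilution of DMSO stock. Optical density was read every 15 min for 24 hours on a Tecan GENios reader. Average doubling time was the time taken to reach a set generation point divided by generation number, and the growth sensitivity score was (compound mean − DMSO-control mean)/DMSO-control SD, using eight DMSO controls per experiment.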

Assay [4] deals with S. cerevisiae BY4741 (wild-type), vegetative growth in YPD. The description is as above. The method in brief: as §1

Structures are written as SMILES. Counter-ions that a name gives are not always drawn.

As for `C=C1/C(=C\C=C2/CCC[C@]3(C)[C@@H]([C@H](C)CCCC(C)(C)O)CC[C@@H]23)C[C@@H](O)C[C@@H]1O` [Calcitriol] (stock concentration (mM, diluted 1:100): 10), the “CDA2-GFP sporulation assay sensitivity score” value in assay [1] is 3.05 (inactive). In addition, the “HIS4 meiotic recombination assay sensitivity score” value in assay [2] is 2.18 (inactive). Moreover, the growth sensitivity score is 21.1 (active) in assay [3] and -0.32 (inactive) in assay [4].
For `OC[C@H]1O[C@@H](n2cnc3c(N[C@H]4CCC[C@@H]4O)ncnc32)[C@@H](O)C1O` (stereo partly specified) (stock concentration (mM, diluted 1:100): 10), in that order: 2.98 (inactive), 1.26 (inactive), -0.69 (inactive) and -0.79 (inactive).
`CN(C)CCc1c[nH]c2ccc(Cn3cncn3)cc12` [Rizatriptan benzoate] (stock concentration (mM, diluted 1:100): 10): the “CDA2-GFP sporulation assay sensitivity score” value in assay [1] is -0.91 (inactive). In assay [2], the “HIS4 meiotic recombination assay sensitivity score” value is -0.35 (inactive). Also, the growth sensitivity score in assay [3] is -1.17 (inactive); in assay [4], -0.18 (inactive).
The like results for `COC(=O)C1=C(C)NC(C)=C(C(=O)OCC(C)C)C1c1ccccc1[N+](=O)[O-]` (stereo unspecified) [Nisoldipine] (stock concentration (mM, diluted 1:100): 10) were, in that order, -0.05 (inactive), -2.61 (inactive), 89.2 (active) and 57 (active).
Turning to `COc1cc(CNC(=O)CCCC/C=C/C(C)C)ccc1O` [Capsaicin] (stock concentration (mM, diluted 1:100): 10), in assay [1], the “CDA2-GFP sporulation assay sensitivity score” value is -1.12 (inactive). In addition, in assay [2], the “HIS4 meiotic recombination assay sensitivity score” value is 2.12 (inactive). The growth sensitivity score in assay [3] was 25.8 (active); in assay [4], 3.2 (active).
As for `C=CC1=C(C(=O)O)N2C(=O)[C@@H](NC(=O)/C(=N\OCC(=O)O)c3csc(N)n3)[C@H]2SC1` [Cefixime trihydrate] (stock concentration (mM, diluted 1:100): 10), in assay [1], the “CDA2-GFP sporulation assay sensitivity score” value is 2.05 (inactive). Besides, the “HIS4 meiotic recombination assay sensitivity score” value in assay [2] was -3.32 (inactive). For the same molecule, the results for the growth sensitivity score in assay [3] and in assay [4] were -1.39 (inactive) and -0.62 (inactive), respectively.
In the case of `CC(CCCCC(=O)Nc1ccc(C(F)(F)F)cc1)NCCc1cnc[nH]1` (stereo unspecified) (stock concentration (mM, diluted 1:100): 10), the “CDA2-GFP sporulation assay sensitivity score” value in assay [1] was 2.58 (inactive). In addition, the “HIS4 meiotic recombination assay sensitivity score” value in assay [2] is -0.79 (inactive). The values for the growth sensitivity score in assay [3] and in assay [4] were 1.41 (inactive) and -0.06 (inactive), respectively.
For the molecule `c1cnc(N2CCN(Cc3ccc4c(c3)OCO4)CC2)nc1` [Piribedil] (stock concentration (mM, diluted 1:100): 9.7), in assay [1], the “CDA2-GFP sporulation assay sensitivity score” value is 6.47 (inactive). The “HIS4 meiotic recombination assay sensitivity score” value in assay [2] was -0.82 (inactive). The growth sensitivity score was -3.77 in assay [3] and 1.65 (inactive) in assay [4].
On to `CC(=O)N1CCN(c2ccc(OCC3COC(Cn4ccnc4)(c4ccc(Cl)cc4Cl)O3)cc2)CC1` (stereo unspecified) [Ketoconazole] (stock concentration (mM, diluted 1:100): 10), for which, in assay [1], the “CDA2-GFP sporulation assay sensitivity score” value was 0.13 (inactive). In addition, in assay [2], the “HIS4 meiotic recombination assay sensitivity score” value was -1.74 (inactive). Besides, the growth sensitivity score was 155 (active) in assay [3] and 35.3 (active) in assay [4].
`CCS(=O)(=O)CCn1c([N+](=O)[O-])cnc1C` [Tinidazole] (stock concentration (mM, diluted 1:100): 10): in assay [1], the “CDA2-GFP sporulation assay sensitivity score” value is 1.26 (inactive). Also, the “HIS4 meiotic recombination assay sensitivity score” value in assay [2] is -1.77 (inactive). The growth sensitivity score is -0.62 (inactive) in assay [3] and -0.09 (inactive) in assay [4].
Turning to `CN1CC(=O)N2[C@H](c3ccc4c(c3)OCO4)c3[nH]c4ccccc4c3C[C@@H]2C1=O` [Tadalafil] (stock concentration (mM, diluted 1:100): 10), the “CDA2-GFP sporulation assay sensitivity score” value in assay [1] was -4.01 (inactive). Further, the “HIS4 meiotic recombination assay sensitivity score” value in assay [2] was -0.28 (inactive). For the same molecule, the growth sensitivity score is -2.54 in assay [3] and -1.71 (inactive) in assay [4].
Regarding `CC[C@@H]1C(=O)OC[C@@H]1Cc1cncn1C` [Pilocarpine hydrochloride] (stock concentration (mM, diluted 1:100): 10), in assay [1], the “CDA2-GFP sporulation assay sensitivity score” value was 1.83 (inactive). In addition, the “HIS4 meiotic recombination assay sensitivity score” value in assay [2] is -0.54 (inactive). Further, the growth sensitivity score in assay [3] is 0.16 (inactive); in assay [4], 0.72 (inactive).
`Nc1nc(Cl)nc2c1ncn2[C@@H]1O[C@H](CO)[C@@H](O)[C@H]1O` [2-Chloroadenosine] (stock concentration (mM, diluted 1:100): 10): the “CDA2-GFP sporulation assay sensitivity score” value in assay [1] was -0.44 (inactive). In addition, the “HIS4 meiotic recombination assay sensitivity score” value in assay [2] is -0.54 (inactive). The growth sensitivity score is -1.1 (inactive) in assay [3] and -1.07 (inactive) in assay [4].
The like results for `COC(=O)Nc1nc2cc(C(=O)c3ccc(F)cc3)ccc2[nH]1` [Flubendazole] (stock concentration (mM, diluted 1:100): 10) were, in that order, 0.4 (inactive), -2.01 (inactive), 12.3 (active) and 2.6 (active).
